# Assay outcomes as filed in PubChem.
# Only some compounds are listed: those with a hit (about 21% of all), similar ones and a draw of the others.
# Shiga inhibitor = Shiga toxin inhibition | Vero cells, Shiga toxin protein synthesis inhibition reporter | inhibition, % at 38.7 µM | 9.2% of 290,000 active | AID 2315; in the data active = inhibition mostly above about 28%, no sharp cut-off; inactive = mostly below about 43%
# SARS PLpro yeast = inhibitors of SARS-CoV papain-like protease in yeast | S. cerevisiae expressing SARS-CoV PLpro, growth rescue | Potency, µM (top dose mostly 32.9 µM), usual class: activators | 0.19% of 330,000 active; calls by dose curve; note: nearly all actives have a fitted effect of over 55% in size
# Cycloheximide cs = counter-screen for Shiga toxin inhibitors: cycloheximide protein synthesis inhibition | cell reporter, cycloheximide protein synthesis inhibition counterscreen | max response, % | 12% of 300,000 active | AID 2314; in the data active = max response mostly above about 13%, no sharp cut-off; inactive = mostly below about 14%; note: read at 38.3 µM for the half of the compounds with a filed dose
# Pf growth 48h = P. falciparum growth inhibition at 48 hours (one generation) | Potency, µM (series often up to 28.7 µM), usual class: inhibitors | P. falciparum luciferase growth in erythrocytes, 48 h | 5.9% of 310,000 active
#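 Here the parasites carry a stable luciferase gene and grow inside erythrocytes in Albumax-based RPMI medium with compound for one erythrocytic cycle. Activity is scored as loss of luminescent signal.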
# Pf growth 96h = inhibits malaria parasite growth, 96 h. AID 504834. P. falciparum luciferase reporter growth, 96 h. Potency, µM (doses to about 28.7 µM), actives largely listed as inhibitors. 6.9% of 320,000 active
#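 Readout is luminescence from an integrated firefly luciferase in P. falciparum. Red cells, 2% hematocrit and 0.05% parasitemia final, were cultured with compound through two parasite generations (96 hours) at 37 C, 5% CO2.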
# NS1 inh = influenza NS1 inhibition. 0.4% of 270,000 active. AID 2326. Potency, µM (top dose mostly 46.1 µM); calls by dose curve; note: actives are rising curves; nearly all actives have a fitted effect of over 50% in size
#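 Recovery from NS1-induced slow growth read by OD600 in budding yeast switched to galactose assay medium (pH 6.0, -URA) at 1:100 dilution. Compound 23 nl per well; the matching strain lacking NS1 serves as control.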
# A number is an active result; - = inactive; ? = inconclusive; . = no result given; + = active, no number; [ ] = dose if it differs, or a comment. Unless noted, calls come from the whole dose curve; as a rule, active = well fitted inhibition curve with a large enough effect; inconclusive = small, poorly fitted or top-dose-only effect, or another doubt; inactive = no such curve, though single readings can be large or run the other way.
SMILES,Shiga inhibitor,SARS PLpro yeast,Cycloheximide cs,Pf growth 48h,Pf growth 96h,NS1 inh
Cc1ccc2[nH]c3c(c2c1)CCN1C(=O)OC(C)(C)C31C (centres undefined),-,-,-,-,?,.
CN(C)S(=O)(=O)NCc1ccc2c(c1)OCO2,-,-,-,-,?,?
CCN(CC)C(=O)CSc1nnc2cc(C)c3ccccc3n12,-,-,-,-,?,.
CCN(CC)S(=O)(=O)c1ccc(/C=C/C(=O)OCC(=O)N(C)C)cc1,-,-,-,-,-,.
Cc1cc(C)c2cc(C(O)c3nnnn3Cc3ccccc3)c(=O)[nH]c2c1 (centres undefined),-,-,-,?,-,-
CCn1ccnc1CN1CCCCC1C(=O)Nc1ccc(Oc2cccnc2)cc1 (centres undefined),-,-,-,?,-,-
COC(=O)c1ccc(NC(=O)CN2CCN(c3ccccn3)CC2)cc1,-,-,-,?,-,.
CC(C)C(=O)NS(=O)(=O)c1ccc(N)cc1,-,?,-,-,?,-
Cc1cc(C)n(CCC(=O)N/N=C/c2c(O)ccc3ccccc23)n1,-,-,-,6.6µM,?,-
O=C(NC(=S)Nc1cccc(Cl)c1Cl)C1CC1,-,-,-,12µM,-,-
CC1CCCCN1CCCNC(=O)c1nn(C)c2c1CS(=O)(=O)c1ccccc1-2 (centres undefined),-,-,-,-,11.7µM,-
CCN(CC)CCCN1CC(O)=C(c2nc3ccccc3s2)C1=N,-,-,-,?,.,-
O=C(NC(=S)Nc1ccccc1F)C1CCCCC1,-,?,57,-,?,-
Cc1ccc(C)c(C(=O)C(C)Sc2nc3nn(-c4ccccc4)c(=O)c-3c3n2CCCCC3)c1 (centres undefined),-,-,-,?,9.3µM,-
CCn1c(C)c(C)c2cc(C(=O)NCCN3CCCCCC3)ccc21,-,-,-,-,?,-
O=C1NC(=O)/C(=C/c2cccc(O)c2)N1,-,-,-,-,-,-
Cc1cc(Br)ccc1SCC(=O)OCC(=O)Nc1ccc2[nH]c(=O)[nH]c2c1,.,-,.,-,-,.
CC1=C(c2ccccc2)C(=S)NC(C)(C)C1,-,-,-,?,?,-
CC(=O)c1cc(F)c(N2CCN(C(=O)c3ccco3)CC2)cc1C,-,-,31,-,.,-
Cc1nc2nc(-c3ccc(Cl)cc3)[nH]n2c(=O)c1C,38,-,-,-,-,-
CCN(C(=O)COC(=O)c1ccc(S(=O)(=O)N2CCCc3ccccc32)cc1)C1CCS(=O)(=O)C1 (centres undefined),-,-,-,-,-[5.75 µM],.
COc1ccc(CCNC(=O)C(=O)NCC2OCCN2S(=O)(=O)c2ccccc2)cc1 (centres undefined),-,-,-,-,-,-
COCCCNCC(=O)Nc1ccc(OC(F)(F)F)cc1,-,-,-,-,?,-
O=C(N/N=C/c1cccc([N+](=O)[O-])c1)C1COc2ccccc2O1 (centres undefined),-,-,-,-,-,.
Cc1ccc(-c2cc(C(F)F)nc(NCc3cccnc3)n2)cc1,-,-,-,13µM,-,-
SMILES,Shiga inhibitor,SARS PLpro yeast,Cycloheximide cs,Pf growth 48h,Pf growth 96h,NS1 inh
Cc1cccc(NC(=O)C(NS(=O)(=O)c2ccc3c(c2)CCC(=O)N3)c2ccccc2)n1 (centres undefined),-,-,-,-,10.4µM,-
CCCCNC(=O)NCc1cnn(C)c1C,-,-,-,-,-,?
COc1cc(NC(=O)c2cc(S(=O)(=O)N3CCc4ccccc43)cn2C)cc(OC)c1OC,-,-,-,12µM,-,-
CN(C)CCCN(C(=O)c1ccco1)c1nc2cc3c(cc2s1)OCO3,-,-,12,-,-,-
COc1cc(Cl)c(C)cc1NC(=O)CSc1cc(Cl)ccc1Cl,-,-,-,-,?,-
Cc1c(C)n(C)c2ccc(C(=O)NCCCN3CCCCC3C)cc12 (centres undefined),-,-,-,-,6.57µM,-
Cc1ccc(C(=O)N2CCOCC2)c(F)c1F,-,-,-,-,-,.
CN(C)c1ccc(/C=C2/NC(=O)NC2=O)cc1,+,-,25,-,?,-
C=C(C)COc1ccc2c(C)c(CC(=O)OC)c(=O)oc2c1C,+,-,47,?,-,-
C#C[C@]1(O)CC[C@@H]2[C@H]3CCC4=CC(=O)CC[C@H]4[C@H]3C(=C)C[C@@]21CC,.,.,.,-,-,.
Cc1ccc(CNC(=O)CCn2cc(-c3ccc(C)cc3)nc2-c2ccncc2)cc1,-,-,-,?,9.28µM,-
CCn1nc(C)c(CNCc2cn[nH]c2-c2cc3ccccc3o2)c1C,-,-,-,-,-,-
CCCCCCOC(=O)Cc1c(C)nc(-c2ccccc2)[nH]c1=O,-,-,-,2.3µM,?,-
CCOc1ccc(/C=C/C2=Cc3c(sc(NC(=O)CSc4n[nH]c(N)n4)c3C#N)C(C)(C)C2)cc1,-,-,-,10.4µM,8.28µM,-
COc1ccc(CN2CCN(C(=O)CC(C)C)CC2)cc1,-,-,-,-,-,-
COc1ccc(C2C(C#N)=C(N)OC(C(C)(C)C)=C2C#N)cc1OC (centres undefined),-,-,-,-,-,?
COC(=O)c1ccc(Cn2nnc3c(=O)[nH]c(C4CCN(S(=O)(=O)c5ccc(F)cc5)CC4)nc32)cc1,-,-,-,?,?,-
CC(=O)Nc1sc(C)c(C)c1CN1CCN(Cc2ccccc2)CC1,-,-,-,?,4.1µM,-
COc1ccc(CN2CCCC(CO)(Cc3ccc(F)cc3F)C2)cc1 (centres undefined),-,-,-,-,10µM,-
CCCCCCCCCCCCCCCCSCC(COC)COP(=O)([O-])OCC[N+](C)(C)C (centres undefined),-,.,-,.,.,.
CCCCCC(=O)Nc1ccc(S(=O)(=O)Nc2nccc(C)n2)cc1,-,-,-,-,?,.
c1ccc(-n2nnnc2Sc2ncnc3sc4c(c23)CCCC4)cc1,-,-,-,?,1.7µM,-
CCOC(=O)CCc1c(C)c2ccc(OCC(=O)N(CC)CC)c(C)c2oc1=O,-,-,-,10µM,.,-
CCCCNS(=O)(=O)c1ccc2c(c1)oc(=O)n2CC(=O)OCC,-,-,-,.,?,-
Cc1c(/C=N\NC(=O)C2COc3ccccc3O2)c2ccccc2n1C (centres undefined),-,-,-,-,?,-
COc1ccc(-n2nc([N+](=O)[O-])c(=NCCC3=CCCCC3)n2O)cc1,-,-,32.3,-,?,-
O=C(NC1CCN(S(=O)(=O)c2cccc(F)c2)CC1)c1cccc(F)c1,-,-,-,-,-,-
O=[N+]([O-])c1ccc(/C=N/N2CCCCC2)cc1,128,-,34,-,-,-
CC1CCCC(C)N1/N=C/c1ccc(N(C)C)cc1 (centres undefined),-,-,-,-,-,.
Cc1ccc2cc(-c3noc(C4CCCCC4)n3)c(=O)[nH]c2c1,-,-,-,-,-,-
